Consider 109 compounds from ChEMBL document CHEMBL3988442, “University of Dundee, Small-Polar-MMV Screening Library” (2021).

Out of some 67,000 compounds screened, about 300 (0.45%) showed an effect of 50% or more. For the sample, strong results were picked, then their nearest neighbours and some compounds at random.

The target of the experiment is Polyketide synthase Pks13 (Mycobacterium tuberculosis (strain ATCC 25618 / H37Rv)) (UniProt I6X8D2). As to the kind of experiment: Mycobacterium tuberculosis Polyketide synthase 13 Thioesterase (PKS13). The format is functional. On the set-up: scale not given: in the data most compounds retested in dose-response had high values. As to conditions: 30 µM.
Polyketide synthase Pks13 (Mycobacterium tuberculosis (strain ATCC 25618 / H37Rv)), sequence (I6X8D2 whole entry): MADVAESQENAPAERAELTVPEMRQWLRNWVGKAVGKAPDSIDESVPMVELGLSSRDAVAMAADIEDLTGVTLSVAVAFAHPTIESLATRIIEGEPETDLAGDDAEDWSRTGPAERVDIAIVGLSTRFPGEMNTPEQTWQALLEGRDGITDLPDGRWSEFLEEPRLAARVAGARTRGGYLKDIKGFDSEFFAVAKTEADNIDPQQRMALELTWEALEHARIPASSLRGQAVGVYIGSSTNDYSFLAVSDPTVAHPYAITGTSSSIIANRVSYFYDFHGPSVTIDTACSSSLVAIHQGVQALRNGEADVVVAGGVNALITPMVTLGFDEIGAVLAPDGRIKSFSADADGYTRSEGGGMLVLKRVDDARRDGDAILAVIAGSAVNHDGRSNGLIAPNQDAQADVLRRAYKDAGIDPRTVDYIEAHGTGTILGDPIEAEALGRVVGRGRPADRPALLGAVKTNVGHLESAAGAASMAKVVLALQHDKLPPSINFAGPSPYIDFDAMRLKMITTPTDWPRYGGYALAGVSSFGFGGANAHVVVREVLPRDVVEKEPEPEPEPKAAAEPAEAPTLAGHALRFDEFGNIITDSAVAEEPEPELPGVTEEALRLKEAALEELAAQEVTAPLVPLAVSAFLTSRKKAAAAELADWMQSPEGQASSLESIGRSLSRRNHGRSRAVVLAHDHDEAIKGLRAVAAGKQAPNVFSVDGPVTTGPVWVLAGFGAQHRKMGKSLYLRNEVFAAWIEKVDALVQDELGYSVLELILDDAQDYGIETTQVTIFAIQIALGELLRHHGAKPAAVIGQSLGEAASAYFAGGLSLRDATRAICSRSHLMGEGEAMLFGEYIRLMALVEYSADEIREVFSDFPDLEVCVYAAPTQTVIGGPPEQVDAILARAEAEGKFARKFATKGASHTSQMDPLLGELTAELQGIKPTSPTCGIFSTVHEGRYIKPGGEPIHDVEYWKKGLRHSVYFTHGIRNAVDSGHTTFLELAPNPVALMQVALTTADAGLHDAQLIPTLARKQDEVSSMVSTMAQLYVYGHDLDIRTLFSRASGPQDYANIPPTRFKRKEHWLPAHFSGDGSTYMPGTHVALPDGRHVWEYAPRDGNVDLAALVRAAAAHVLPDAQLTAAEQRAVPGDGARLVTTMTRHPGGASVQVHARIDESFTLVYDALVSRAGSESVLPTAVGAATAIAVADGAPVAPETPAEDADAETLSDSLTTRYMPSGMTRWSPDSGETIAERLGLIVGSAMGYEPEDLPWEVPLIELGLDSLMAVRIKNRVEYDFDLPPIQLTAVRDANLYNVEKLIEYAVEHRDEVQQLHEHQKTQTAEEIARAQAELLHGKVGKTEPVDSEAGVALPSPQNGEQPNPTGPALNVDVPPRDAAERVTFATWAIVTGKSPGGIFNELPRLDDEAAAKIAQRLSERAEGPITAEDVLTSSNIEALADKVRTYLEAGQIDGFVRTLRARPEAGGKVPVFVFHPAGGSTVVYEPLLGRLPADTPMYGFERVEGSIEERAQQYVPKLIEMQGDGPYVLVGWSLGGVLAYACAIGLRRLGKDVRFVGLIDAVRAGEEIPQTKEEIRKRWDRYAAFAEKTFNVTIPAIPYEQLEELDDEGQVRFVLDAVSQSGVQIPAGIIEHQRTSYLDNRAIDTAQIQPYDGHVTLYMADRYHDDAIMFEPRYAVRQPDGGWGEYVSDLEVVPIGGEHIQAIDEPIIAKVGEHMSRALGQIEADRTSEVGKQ
Consider `O=C1O[C@@H]2CN(Cc3cccc(O)c3)C[C@@H]2N1CCCN1CCOCC1`, for which the Percent Effect was -3.82%. To `Cn1cnc(-c2nc(C(=O)NC3CC3)c3ccccn23)c1` belongs 113%.

Take `Cc1cc2c(N)nc(=O)n(CC(=O)Nc3ccccc3)c2s1`: the Percent Effect is 61%. In the case of `CN(C)c1cnn(Cc2nc3ccccc3n2C)c(=O)c1` it was -19.4%. To `CCOc1ccc(NS(=O)(=O)c2cc(C)c(C(=O)O)s2)c(C)c1` belongs -32.6%; to `CNC(=O)[C@H]1C[C@@H]2CN(C(=O)c3ccccn3)C[C@@H]2N1S(C)(=O)=O`, -6.49%.

Consider `O=C(O)c1csc(S(=O)(=O)Nc2cccc(OCC(F)(F)F)c2)c1`, for which the Percent Effect was 50%. For `Cc1cccc(CN2C[C@H](OCc3csc(C)n3)[C@H]3COC[C@H]32)n1`, the Percent Effect was -2.96%. To `CC(=O)c1cc(CN2C[C@H]3CC[C@@H]2CN(S(=O)(=O)N(C)C)C3)cs1` belongs -12.2%. Turning to `CC(NC(=O)NC1CC1)c1nc(-c2ccccc2)cs1` (centres undefined), the Percent Effect was -2.19%. As to `N[C@@H]1c2ccccc2C2(CCN(C(=O)c3ccccc3O)CC2)[C@H]1O`, the Percent Effect was 1.94%. In the case of `N#Cc1cccnc1N1CCCC(CO)(Cc2cccc(Cl)c2)C1` (centres undefined), the Percent Effect amounted to 96.8%. For `Cc1ccccc1CN1CC[C@H]2C[C@H](C(=O)N(C)C)O[C@H]2C1`, the Percent Effect was found to be -13.3%.

On to `CNC(=O)c1cc2c(nc1NC(C)C)CCN(C(=O)NC(C)C)CC2`, for which the Percent Effect was 29.7%. To `Cc1noc([C@H]2C[C@H]3CN(C(=O)Cc4ccsc4)CC[C@H]3O2)n1` belongs -10.9%; to `COC(=O)c1ccc(NC2CCN(CC(F)(F)F)C2=O)cc1C` (centres undefined), 62.3%. In the case of `Cc1cccc(COc2ccc(NC(=O)C(C)NC(N)=O)c(C)c2)c1` (centres undefined) it was 53%.

For `CN(Cc1ccncc1)C1CCC[C@@H]2CN(c3ncccn3)C[C@H]12` (some centres undefined), the Percent Effect was -25.8%. In the case of `O=C([C@@H]1COC[C@H]2CN(CC3CCCC3)C[C@H]21)N1CCOCC1` it was -31.7%. As for `COc1cccc(C(=O)N2CCc3c(nc(N)[nH]c3=O)C2)c1C`, the Percent Effect stood at 79.5%. In the case of `Cc1noc([C@@H]2C[C@H]3OCC[C@H]3N(S(=O)(=O)c3cccnc3)C2)n1` it was 56.3%; in that of `CC(C)(C)c1nc(CN2CCc3onc(-c4cccc(F)c4)c3C2)no1`, -16.5%. To `CNC(=O)[C@@]12CCO[C@@H]1CCN(S(=O)(=O)c1ccccc1F)C2` belongs 16.9%; to `COc1ccc(C(=O)Nc2cccc(SC)c2)c(OC)n1`, -19.8%. In the case of `CCNC(=O)c1nnc2ccc(N3CCOCC3)cc2n1` it was 48.2%. In the case of `COc1ccccc1-c1nc(C(=O)N(C)C)n2ccncc12`, the Percent Effect was 11.7%. To `CCn1c(Cn2cncn2)nnc1C1CCN(C[C@H]2[C@@H]3CNC[C@@H]32)CC1` belongs -3.59%; to `Cc1cc(CN2CCN(CC3CC3)[C@@H]3CS(=O)(=O)C[C@@H]32)ccc1F`, -14.2%. In the case of `CC(C)C(C)N1Cc2cccc(NCC(=O)N(C)C)c2C1` (centres undefined) it was -6.55%; in that of `N#Cc1c(C2CC2)cc(-c2ccc(O)cc2)nc1N`, 44.4%; in that of `O=C(C1CCC1)N1CCO[C@H]2[C@H](OCCCn3cccn3)CC[C@@H]21`, -40.4%. In the case of `Cc1ncsc1CN1C[C@H](C(=O)NCC2CC2)[C@@H]2CCO[C@@H]2C1` it was -19.8%; in that of `COCCN1CCc2cc(C(=O)N(C)C)c(NC(C)C)nc2CC1`, -2.98%.

Regarding `O=C(COCc1ccccc1Cl)N1CCN(c2ncccn2)CC1`, the Percent Effect is 0.958%. In the case of `CNCc1cn(C[C@H]2C[C@@H]3CCN2C[C@@H]3C(=O)NC2CCCCC2)nn1` it was -24.7%; in that of `CCCN1C(=O)[C@@H]2[C@@H](CCN2C(=O)COC)N(Cc2cccs2)C1=O`, 26.9%; in that of `O=C(c1ccco1)N1CC[C@@H]2O[C@H](COCCN3CCCC3)CC[C@@H]21`, -19.5%. In the case of `COCCCN1CCC(CNc2nccc(-c3cnn(C)c3)n2)C1` (centres undefined) it was -31.5%; in that of `COC(=O)c1sc2cccc(F)c2c1CNC(=O)C1CC1`, 1.9%. In the case of `NC(=O)C1CCN(c2cncc(-n3cccn3)n2)CC1`, the Percent Effect is 9.01%. In the case of `Cc1cc(CN2CCN(C(=O)C(C)C)[C@@H]3CS(=O)(=O)C[C@@H]32)ccc1F` it was -6.06%; in that of `O=C(O)[C@]12CCCN(Cc3cccnc3)[C@@H]1CCN(c1cnccn1)C2`, 10.4%. In the case of `O=C1CCCC2=C1C(c1cc(Cl)ccc1F)Nc1nonc1N2` (centres undefined) it was -14.9%. In the case of `O=C(NCCCn1nc2ccccn2c1=O)NCc1ccccc1` it was 2.17%; in that of `O=C(C[C@@H]1COC[C@H]2CN(C(=O)c3cccnc3)C[C@@H]12)N1CCOCC1`, -5.25%. As for `O=C(C1CCCO1)N1C[C@@H]2CCN(c3cnccn3)C[C@@H]2C1` (some centres undefined), the Percent Effect is -10.1%. In the case of `O=C(N1CCOCC1)[C@@]12CCO[C@@H]1CCN(CCN1CCCCC1)C2` it was -23.6%. Regarding `CCc1ccc(CN2CC[C@H]3C[C@H](c4nnc(C)[nH]4)O[C@@H]3C2)o1`, the Percent Effect was 32%. To `Cn1nc(C2CCCN(Cc3cccs3)C2)c2nccnc21` (centres undefined) belongs 13%.

On to `CC[C@H](C)[C@H](N)C(=O)Nc1nc(-c2cnc(N3CCOCC3)nc2)cs1`, for which the Percent Effect was 36.7%.

With `Cn1cc(C[C@H]2[C@H](N3CCOCC3)CCN2c2ncc(F)cn2)cn1`, the Percent Effect was determined as 56%. For the compound `CC(C)CNC(=O)c1cc(C2CC2)nc2c1c(C1CCCN1)nn2C` (centres undefined), the Percent Effect was -19.7%. To `CC(=O)NCCNC(=O)c1sc(-c2ccc(Cl)cc2)nc1C` belongs -15.5%; to `Cc1nn(C)cc1-c1ccnc(N(C)Cc2ccoc2)n1`, 139%. On to `Cc1ccc2nc(-c3cnc(N)nc3)cc(C(=O)N(C)C)c2c1`, for which the Percent Effect turned out to be 1.85%. To `C1CC(N2C[C@@H]3COC[C@]3(COCC3CCOCC3)C2)C1` belongs -9.77%; to `CC/C=C(\C)CN1CCC(CNC(=O)c2ccnc(N)c2)C1` (centres undefined), -25.3%; to `Fc1cccc(CN2C[C@@H]3COC[C@]3(COCc3ccncc3)C2)c1`, 0.554%. For `CC(C)C(=O)N1C[C@H]2CCCN[C@H]2C1`, the Percent Effect is -32.8%.

Take `CC1(C)OCC(CNC(=O)c2cnn(-c3ccc(Cl)cc3)c2N)O1` (centres undefined): the Percent Effect is -15.3%. As for `CNC(=O)c1cc2c(nc1NCC1CC1)CCN(CC1CC1)CC2`, the Percent Effect was 42.7%. In the case of `COC(=O)NCC(=O)NCC(C)(C)c1cccc(C(F)(F)F)c1` it was -4.12%; in that of `O=C(c1ccnnc1)N1C[C@H](Oc2cccnc2)[C@H]2OCCC[C@H]21`, -7.04%; in that of `CS(=O)(=O)N1CCO[C@@H]2CN(C(=O)C3CCOC3)CC[C@@H]2C1` (some centres undefined), -9.9%. Consider `c1coc(CN2C[C@@H]3CCCO[C@@H]3[C@H](N3CCCC3)C2)c1`, for which the Percent Effect stood at -16.1%. As to `O=C1CC(NCc2cnc(N3CCCC3)nc2)CN1c1ccccc1` (centres undefined), the Percent Effect amounted to 65.7%. For `C/C(NC(=O)c1ccccn1)=C1\C(=O)C[C@@H]2[C@H]1C2(C)C`, the Percent Effect was found to be 37.5%. To `CCOC(=O)N1CCN(C(=O)C2CC(=O)N(c3ccccc3Br)C2)CC1` (centres undefined) belongs 50.9%; to `CNC(=O)COc1ccc(CNc2cncc(-n3cccn3)n2)cc1`, 70.7%; to `O=C(NCc1cccc(F)c1)N1CCc2ncnc(NC3CC3)c2CC1`, -9.48%. In the case of `Cc1nn(C)cc1-c1ccnc(N(C)Cc2ccc(F)cc2)n1` it was -13.2%; in that of `COC[C@H]1CNC(=O)[C@@H]2CCN(Cc3ccc(F)cc3)CC[C@H]12`, -30.6%.

For the compound `CCC[C@H]1CN(S(C)(=O)=O)C[C@@H]1NC(=O)COC(C)C`, the Percent Effect is -31%. To `Cc1noc(C)c1CN1CC[C@@H]2O[C@@H](COCC3CC3)CC[C@@H]21` belongs -31.2%; to `Cc1ccc(C)c(-n2ncc(C(=O)NCC3COC(C)(C)O3)c2N)c1` (centres undefined), 66.6%.

Regarding `CNC(=O)N1C[C@H]2N(c3ncccn3)CCC[C@@]2(C(=O)NCC2CC2)C1`, the Percent Effect came out at -22%.

`c1ccc2c(c1)CN(c1ncnc3sc4c(c13)CCNC4)CCO2`: the Percent Effect turned out to be 63%.

On to `CN(Cc1cncnc1)[C@H]1CN(CC2CC2)[C@@H]2CCCO[C@@H]21`, for which the Percent Effect came to -5.38%. As to `COCCNC(=O)C[C@@H]1COC[C@H]2CN(Cc3cccnc3)C[C@@H]12`, the Percent Effect is 7.6%. Take `CC(=O)NCCNC(=O)c1sc(-c2ccc(C)cc2C)nc1C`: the Percent Effect was determined as -6.1%.

Turning to `CC(C)(C)OCCN1CCCC1c1nc(Cc2ccc(F)cc2)no1` (centres undefined), the Percent Effect is 74.9%. With `Cc1cnc(N2CC[C@H]3[C@@H]2CCC(=O)N3c2ccccc2)nc1`, the Percent Effect was -48.4%. As to `Cc1cc(CN2CC[C@H]3C[C@H](C)O[C@@H]3C2)no1`, the Percent Effect is -27.6%.

As to `CN(CC(N)=O)C(=O)c1cc(Cl)c(Cl)n1C`, the Percent Effect is -6.47%. In the case of `CO[C@@H]1CC[C@@H](N(C)C(=O)c2cn3cc(C)ccc3n2)[C@H]1O` it was -0.591%; in that of `COCC1CCN(C(=O)c2cc(-c3ccco3)nc3c(Cl)cccc23)C1` (centres undefined), 66.3%; in that of `Cc1nccn1CC1CCCN1CCCc1nc(-c2cccs2)no1` (centres undefined), -4.96%.

On to `CCC(=O)NCC(=O)NCC(C)(C)c1cccc(Br)c1`, for which the Percent Effect stood at 50.4%. To `Cc1noc([C@]23COC[C@H]2CN(C(=O)COC2CCCC2)C3)n1` belongs -5.31%; to `COc1ccc(OC)c(C(=O)N2C[C@H]3CC[C@@H]2CN(C)C3)c1`, 2.2%; to `O=C(NC1CC1)[C@@H]1CCO[C@@H]2CCN(C3CCOCC3)C[C@H]21`, -9.37%. To `Cc1ccc(CN2CC[C@H]3OCC[C@@H](C(=O)N4CCCCO4)[C@@H]3C2)o1` belongs 16.9%. To `Cc1nc(O)cc(CNC(=O)CC[C@@H]2CCCN3CCCC[C@H]23)n1` belongs -2.37%.

For the compound `Cc1cnn(CC(C)NCC(=O)NCCc2cccs2)c1` (centres undefined), the Percent Effect was found to be -15.2%. As for `O=S(=O)(Nc1cnc(N2CCOCC2)nc1)c1ccc(C(F)(F)F)cc1`, the Percent Effect is -20.2%. In the case of `O=C1CC(NCc2cnc(-c3cccs3)nc2)CN1c1ccccc1` (centres undefined) it was -18.1%; in that of `CCOc1cc(C(=O)n2cccn2)cc(OCC)c1OCC`, 21.5%. To `N#Cc1ccc(C(=O)O)nc1/C=C/c1cccc(F)c1` belongs -26.4%; to `CC(=O)N1CC[C@H]2N(C)CC[C@@]2(C(=O)Nc2cccnc2)CC1`, -11.6%. To `CCc1cnc(N2C[C@H]3CCCC(N(C)Cc4ccccn4)[C@H]3C2)nc1` (some centres undefined) belongs -25%; to `Cc1nc(-c2ccc(Cl)s2)sc1C(=O)NCCS(N)(=O)=O`, 54%. As to `CCOc1cc(C(=O)n2cc(C)cn2)cc(OCC)c1OCC`, the Percent Effect stood at 53.3%. In the case of `CNc1cncc(C2CCCN2C(=O)c2ccc3oc(=O)n(C)c3c2)n1` (centres undefined) it was -18.4%. In the case of `CC(=O)N1CCCc2sc(C(=O)Nc3ccc(C)nc3)nc21` it was -22.2%; in that of `CNC(=O)c1cc2c(nc1NCC1CC1)CCN(c1ncccn1)CC2`, 9.04%. In the case of `Cc1cccc(NC(=O)c2[nH]nc(C(C)C)c2Br)n1` it was 73.4%; in that of `Cc1cccc(N2CC[C@@H]3CN(C(=O)c4ccco4)CCO[C@@H]3C2)n1`, -34.3%. In the case of `Cc1noc(C)c1CN1C(=O)[C@H]2CC[C@@H]1CN(Cc1nccs1)C2`, the Percent Effect came to -22.4%. To `CO[C@@H]1CC[C@H]2[C@H]1OCCN2CC1CC1` belongs -4.52%.
